# System: LXRb homodimer (NR concentration 270 nM)
# Test: PBM binding z-score (relative to random genomic background probes); higher = stronger binding; sequences stand for … in GC…GCGATTGACAGCGTAGAATGAAGG
# Outline: (§1)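 Random background probes are the reference for binding z-scores. These scores derive from regression-normalized fluorescence on custom Agilent 4×180K protein-binding microarrays incubated 1 h with ligand-free nuclear receptor dimers. Binding was detected with antibodies against each partner (one per run).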
row,Sequence,PBM binding z-score
1,CCACGGAGGACAGAAGGTCAGAGCTGTCCGCTTT,-0.786
2,ATCTCGAGGTAAAGTTCAGTGAAAGATCGATAGA,0.424
3,CCAGACAGGTGTAAGGTAACTCAGTCTGGTACGC,-0.449
4,CGAACTAGGTCATCCAGGACAGTGTATACATTGA,0.0566
5,CGAACTAGGTCATCCAGGGCAGTGAATACATTGA,-0.0808
6,GCTTTCGGGTCAAAGGTTATAGCATGAATAGAAT,0.746
7,GCGACTGGGGTAAAGCAGGTTACCATAAGGTTGG,-0.819
8,AGAATGAGGTTATGAAGATCAGGGAATTGCGGTC,-0.127
9,GGAACGAGGGAAAAGTTGATAGCATCTGTCGACG,-0.568
10,ATATGTAGGTTAGCTGGGTTCATTCAGACTAGGC,0.361
11,AGAATGAGGTTATAAGTAGATCAGGGAAGAAAGT,0.269
12,TCTAGCAGGCCAAAGGGTCACTCAAGAGGTACGG,-0.592
13,GCGACTGGGGCAAAGCAAGTTACCATAAGGTTGG,-0.665
14,GTACCAAGGTGAATAGGACGTTGATGAGTAGGCG,-0.664
15,TCAAGTAGGTTACCAATGGGGCATTCAGCTTTCT,-0.449
16,TCATATAGGTACTACAGGTGAAAGTCGGCATCTA,0.0353
17,TCATATAAGTAAACAGGTGAAAGTCCGTAAGTTA,0.0139
18,TCATGTAGGTAAATGCTAGGTGAAAGTCCGATCT,0.151
19,CCTTACGGGTCACGAGGTTATAGGACGACGAGCG,-0.117
20,ATATCAAGGTGATCGTGAGGTCGTTGATACTAAC,0.595

row,Sequence,PBM binding z-score
1,TAGCCTAGGTCATGCGGGCCACTATAGTGTCGGC,-0.164
2,GTACCAAGGTGAAGAGGTCGTTGATGAGTAGGCG,-0.425
3,CCTAGTTGGTCAAAGTCACACACGCTATAGGTAC,0.603
4,TCTTGTAGATCAAGCACGTTAAGAAAGCCTGAGT,-0.495
5,TTACCAAGGTGAGAGGTCGTTGATGCACGCCTTG,-0.758
6,TCTTGTAGATCAAAGGCTAAGAAAGCCGAAGCCT,-0.625
7,TAGCCTAGGTCAGAACGGGCCAGTATACGCTATA,-0.65
8,ATCGAAAGGTCGAAGGCGAGTATACCCACCCGAA,0.608
9,CCTAGCAAGCCAATCTGGGTCACTCAAGGCTTGA,-0.582
10,CCGAGTTGGTCAGGAGGTCACACACCGGATATGA,-0.213
11,AGAGACAGGTGAGTGAAGGTAACTCAGCTGGACG,0.443
12,GCTCGGCGGACAAGGTCAGAGCTTTGTCCGTAGA,-1.28
13,ACTAGCAGGCCAAGTTTGGGCCACTCAAACAAAG,-1.23
14,ACTAGCAGGCCAAGTTTGGGTCACTCAGACAAAG,-1.05
15,CCTTACGGGTCACTCCAGGGTATAGCATCGGAGT,-0.114
16,GGAACGAGGGCAATTTGATAGCAGAGTTTGATGG,-0.315
17,CGTCCAAGGTCATAGGAGGTCAGTTAAGACAGAT,1.11
18,CGTCCAAGGTGAGCAGGTCAGTGAAAGCGACGTG,-1.28
19,GCTAGTTGGTCAGTAAAAGGTCACACATCGGTCG,0.936

# System: PPARa:RXRa (NR concentration 270 nM, RXRa partner concentration 90 nM)
# Test: as above
# Outline: as §1
row,Sequence,PBM binding z-score
1,CCACGGAGGACAGAAGGTCAGAGCTGTCCGCTTT,2.11
2,ATCTCGAGGTAAAGTTCAGTGAAAGATCGATAGA,2.4
3,CCAGACAGGTGTAAGGTAACTCAGTCTGGTACGC,0.0692
4,CGAACTAGGTCATCCAGGACAGTGTATACATTGA,4.61
5,CGAACTAGGTCATCCAGGGCAGTGAATACATTGA,5.08
6,GCTTTCGGGTCAAAGGTTATAGCATGAATAGAAT,6.76
7,GCGACTGGGGTAAAGCAGGTTACCATAAGGTTGG,1.66
8,AGAATGAGGTTATGAAGATCAGGGAATTGCGGTC,2.86
9,GGAACGAGGGAAAAGTTGATAGCATCTGTCGACG,1.15
10,ATATGTAGGTTAGCTGGGTTCATTCAGACTAGGC,3.76
11,AGAATGAGGTTATAAGTAGATCAGGGAAGAAAGT,2.96
12,TCTAGCAGGCCAAAGGGTCACTCAAGAGGTACGG,3.89
13,GCGACTGGGGCAAAGCAAGTTACCATAAGGTTGG,0.868
14,GTACCAAGGTGAATAGGACGTTGATGAGTAGGCG,0.537
15,TCAAGTAGGTTACCAATGGGGCATTCAGCTTTCT,2.16
16,TCATATAGGTACTACAGGTGAAAGTCGGCATCTA,1.4
17,TCATATAAGTAAACAGGTGAAAGTCCGTAAGTTA,1.55
18,TCATGTAGGTAAATGCTAGGTGAAAGTCCGATCT,1.33
19,CCTTACGGGTCACGAGGTTATAGGACGACGAGCG,5.93
20,ATATCAAGGTGATCGTGAGGTCGTTGATACTAAC,1.82

row,Sequence,PBM binding z-score
1,TAGCCTAGGTCATGCGGGCCACTATAGTGTCGGC,3.55
2,GTACCAAGGTGAAGAGGTCGTTGATGAGTAGGCG,3
3,CCTAGTTGGTCAAAGTCACACACGCTATAGGTAC,0.517
4,TCTTGTAGATCAAGCACGTTAAGAAAGCCTGAGT,0.484
5,TTACCAAGGTGAGAGGTCGTTGATGCACGCCTTG,3.59
6,TCTTGTAGATCAAAGGCTAAGAAAGCCGAAGCCT,1.68
7,TAGCCTAGGTCAGAACGGGCCAGTATACGCTATA,1.31
8,ATCGAAAGGTCGAAGGCGAGTATACCCACCCGAA,3.71
9,CCTAGCAAGCCAATCTGGGTCACTCAAGGCTTGA,3.06
10,CCGAGTTGGTCAGGAGGTCACACACCGGATATGA,4.03
11,AGAGACAGGTGAGTGAAGGTAACTCAGCTGGACG,0.437
12,GCTCGGCGGACAAGGTCAGAGCTTTGTCCGTAGA,2.03
13,ACTAGCAGGCCAAGTTTGGGCCACTCAAACAAAG,-0.243
14,ACTAGCAGGCCAAGTTTGGGTCACTCAGACAAAG,1.27
15,CCTTACGGGTCACTCCAGGGTATAGCATCGGAGT,4.27
16,GGAACGAGGGCAATTTGATAGCAGAGTTTGATGG,1
17,CGTCCAAGGTCATAGGAGGTCAGTTAAGACAGAT,5.68
18,CGTCCAAGGTGAGCAGGTCAGTGAAAGCGACGTG,1.73
19,GCTAGTTGGTCAGTAAAAGGTCACACATCGGTCG,4.23
